Publication PMC7826789 (International Journal of Molecular Sciences, 2021)

Tests used:
Conditions in all cases: Compound Concentration (nM):1000
[1] = tested on: CDKL3
[2] = tested on: CDKL5
[3] = tested on: CHEK1
[4] = tested on: CHEK2
[5] = tested on: CIT
[6] = tested on: CLK1
[7] = tested on: CLK2
[8] = tested on: CLK3
[9] = tested on: CLK4
[10] = tested on: CSF1R-autoinhibited
[11] = tested on: CSF1R
[12] = tested on: CSK
[13] = tested on: CSNK1A1L
[14] = tested on: CSNK1A1
[15] = tested on: CSNK1D
[16] = tested on: CSNK1E
[17] = tested on: CSNK1G1
[18] = tested on: CSNK1G2
[19] = tested on: CSNK1G3
[20] = tested on: CSNK2A1
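Also: KINOMEscan scanMAX binding as percent activity remaining versus control; lower means stronger binding.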

Structure (SMILES) | Percent Control [1] [%] | Percent Control [2] [%] | Percent Control [3] [%] | Percent Control [4] [%] | Percent Control [5] [%] | Percent Control [6] [%] | Percent Control [7] [%] | Percent Control [8] [%] | Percent Control [9] [%] | Percent Control [10] [%] | Percent Control [11] [%] | Percent Control [12] [%] | Percent Control [13] [%] | Percent Control [14] [%] | Percent Control [15] [%] | Percent Control [16] [%] | Percent Control [17] [%] | Percent Control [18] [%] | Percent Control [19] [%] | Percent Control [20] [%]
COc1cc(C)c(N(C)C(=O)CN(C)C)cc1Nc1nc(Nc2cccc(F)c2C(N)=O)c2cc[nH]c2n1 [GSK2219385] | 100 | 44 | 92 | 69 | 100 | 54 | 58 | 91 | 67 | 100 | 100 | 95 | 67 | 47 | 23 | 23 | 54 | 11 | 28 | 78
CC(C)COC(=O)c1ccc2c(c1)/C(=C/Nc1ccc(S(N)(=O)=O)cc1)C(=O)N2 [GW416981X] | 64 | 5.1 | 100 | 42 | 86 | 18 | 2.3 | 98 | 41 | 95 | 100 | 100 | 50 | 99 | 100 | 100 | 96 | 94 | 100 | 9
CC1=C(C(=O)Nc2ccc3[nH]ncc3c2)C(c2ccc(Cl)c(Cl)c2)CC(=O)N1 (stereo not shown) [GSK299115A] | 95 | 97 | 95 | 100 | 100 | 75 | 67 | 78 | 52 | 74 | 97 | 91 | 66 | 84 | 100 | 100 | 100 | 88 | 96 | 91
COc1cc(N2CCN(C(C)C)CC2)ccc1Nc1nc(Nc2ccc(F)cc2C(=O)NC[C@@H](O)CO)c2cc[nH]c2n1 [GSK1392956A] | 100 | 43 | 94 | 0.2 | 80 | 1.6 | 2.6 | 77 | 7.5 | 100 | 100 | 86 | 68 | 35 | 31 | 46 | 52 | 32 | 29 | 51
CN1CCN(C(=O)c2ccc(NC(=O)Nc3ccc(N(C)c4ccnc(Nc5ccc(CS(C)(=O)=O)cc5)n4)cc3)cc2)CC1.Cl [GW830263A] | 72 | 100 | 100 | 68 | 79 | 84 | 54 | 95 | 100 | 8.8 | 0 | 62 | 100 | 85 | 99 | 75 | 100 | 100 | 100 | 83
COc1ccc2c(-c3ccnc(Nc4cccc(OC(F)(F)F)c4)n3)cnn2n1 [GW810372X] | 0 | 14 | 100 | 100 | 97 | 1.3 | 2.8 | 32 | 2.4 | 86 | 100 | 100 | 100 | 92 | 100 | 100 | 98 | 100 | 100 | 67
NS(=O)(=O)c1ccc(N/N=C2\C(=O)Nc3ccc(-c4cnco4)cc32)cc1 [GW276655] | 37 | 16 | 100 | 93 | 79 | 36 | 24 | 100 | 37 | 88 | 100 | 92 | 78 | 76 | 60 | 96 | 100 | 72 | 91 | 50
CCS(=O)(=O)c1ccc(OC)c(Nc2ncc(-c3cccc(OC)c3)o2)c1 [GW580509X] | 100 | 59 | 100 | 100 | 100 | 6.9 | 3.9 | 71 | 15 | 43 | 72 | 90 | 100 | 100 | 100 | 85 | 99 | 100 | 97 | 21
COc1cc2ncnc(Nc3ccc4c(cnn4Cc4ccccc4)c3)c2cc1OC.Cl [GW282449A] | 100 | 55 | 100 | 0 | 100 | 100 | 100 | 100 | 100 | 100 | 100 | 5.1 | 100 | 100 | 100 | 97 | 100 | 100 | 100 | 82
CC1=C(C(=O)Nc2ccc3[nH]ncc3c2)C(c2ccc3ccccc3c2)CC(=O)N1 (stereo not shown) [GSK270822A] | 72 | 100 | 92 | 100 | 99 | 95 | 80 | 91 | 70 | 54 | 82 | 95 | 64 | 91 | 100 | 100 | 92 | 89 | 100 | 80
Nc1ncnc2occ(-c3ccc(NC(=O)Nc4cc(C(F)(F)F)ccc4F)cc3)c12 [GW770249X] | 13 | 100 | 100 | 96 | 44 | 41 | 100 | 100 | 57 | 25 | 0.2 | 74 | 92 | 100 | 82 | 76 | 98 | 92 | 99 | 100
O=C1Nc2ccc(C(=O)c3ccco3)cc2C1=Cc1cc(Cl)c(O)c(Cl)c1 [GW406108X] | 100 | 100 | 100 | 42 | 89 | 3.3 | 0.1 | 6.2 | 12 | 61 | 93 | 79 | 100 | 93 | 100 | 100 | 82 | 96 | 100 | 9.7
COc1cccc(-n2ncc3c(N/N=C/c4ccncc4)ncnc32)c1 [GW784752X] | 46 | 5.1 | 100 | 87 | 86 | 42 | 61 | 100 | 45 | 96 | 100 | 78 | 91 | 94 | 92 | 100 | 100 | 100 | 100 | 20
COc1ccc2[nH]c3c4[nH]c5ccc(OC)cc5c4c4c(c3c2c1)C(=O)NC4=O [GW296115X] | 91 | 94 | 12 | 1.7 | 35 | 80 | 56 | 79 | 57 | 59 | 58 | 95 | 91 | 62 | 94 | 52 | 74 | 86 | 100 | 61
O=C(Nc1n[nH]c2nc(-c3ccc(O)cc3)c(Br)cc12)C1CC1 [SB-725317] | 100 | 37 | 100 | 100 | 51 | 100 | 95 | 100 | 100 | 96 | 100 | 100 | 100 | 100 | 100 | 85 | 100 | 100 | 100 | 87
CCc1ccc(Oc2nccc(-c3c(-c4ccc(F)cc4)ncn3C3CCNCC3)n2)cc1 [SB-242719] | 100 | 84 | 90 | 84 | 1.2 | 100 | 70 | 100 | 100 | 77 | 100 | 80 | 66 | 5.1 | 1.7 | 0.4 | 83 | 40 | 53 | 77
C[C@@H](Oc1cc(-n2cnc3ccc(OC4CCN(C)CC4)cc32)sc1C(N)=O)c1ccccc1Cl [GSK579289A] | 100 | 100 | 90 | 100 | 78 | 62 | 88 | 87 | 95 | 73 | 65 | 76 | 89 | 77 | 80 | 100 | 83 | 80 | 100 | 55
COc1ccc2cc(-c3c(-c4ccncc4)nc(-c4ccc(S(C)(=O)=O)cc4C)n3C)ccc2c1 [SB-633825] | 86 | 82 | 88 | 100 | 100 | 96 | 87 | 97 | 62 | 66 | 93 | 98 | 55 | 85 | 86 | 69 | 90 | 81 | 100 | 82
Cc1cc(O)cc(C)c1/C=C/c1cncc(C(N)=O)c1 [GW435821X] | 100 | 100 | 100 | 99 | 98 | 89 | 100 | 100 | 74 | 87 | 34 | 80 | 100 | 100 | 100 | 86 | 100 | 100 | 100 | 90
COc1cc2ncn(-c3cc(O[C@H](C)c4ccccc4Cl)c(C(N)=O)s3)c2cc1OC [GSK237701A] | 76 | 100 | 100 | 100 | 100 | 81 | 90 | 77 | 68 | 70 | 63 | 88 | 60 | 88 | 100 | 100 | 85 | 89 | 100 | 83
